Test results taken from ChEMBL document CHEMBL1961873, “Compounds: GSK PKIS; Assays: Nanosyn kinase panel” (2012).

How the values were obtained:
[1] = biological target: RAF proto-oncogene serine/threonine-protein kinase (Homo sapiens) (UniProt P04049); conditions: at 1 µM;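 further: values are the mean percent inhibition of CRAF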
[2] = biological target: T1, Interleukin-1 receptor-associated kinase 4 (Homo sapiens) (UniProt Q9NWZ3); conditions: at 0.1 µM
T1 sequence (whole entry): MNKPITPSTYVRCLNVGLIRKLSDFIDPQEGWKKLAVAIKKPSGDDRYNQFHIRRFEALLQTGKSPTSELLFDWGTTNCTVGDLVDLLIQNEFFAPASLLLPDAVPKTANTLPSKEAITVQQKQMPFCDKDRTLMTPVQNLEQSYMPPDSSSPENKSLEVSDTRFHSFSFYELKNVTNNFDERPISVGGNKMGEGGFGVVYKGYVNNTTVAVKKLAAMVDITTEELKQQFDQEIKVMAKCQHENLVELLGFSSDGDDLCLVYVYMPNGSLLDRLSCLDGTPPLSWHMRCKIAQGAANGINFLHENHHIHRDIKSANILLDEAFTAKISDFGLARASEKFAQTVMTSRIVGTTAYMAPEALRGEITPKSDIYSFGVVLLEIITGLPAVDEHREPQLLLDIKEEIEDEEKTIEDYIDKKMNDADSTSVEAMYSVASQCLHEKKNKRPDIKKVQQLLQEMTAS

[3] = biological target: T1, Interleukin-1 receptor-associated kinase 4 (Homo sapiens); conditions: at 1 µM
[4] = biological target: Leucine-rich repeat serine/threonine-protein kinase 2 (Homo sapiens) (UniProt Q5S007); conditions: at 0.1 µM
Chain of Leucine-rich repeat serine/threonine-protein kinase 2 (Homo sapiens) (Q5S007 whole entry): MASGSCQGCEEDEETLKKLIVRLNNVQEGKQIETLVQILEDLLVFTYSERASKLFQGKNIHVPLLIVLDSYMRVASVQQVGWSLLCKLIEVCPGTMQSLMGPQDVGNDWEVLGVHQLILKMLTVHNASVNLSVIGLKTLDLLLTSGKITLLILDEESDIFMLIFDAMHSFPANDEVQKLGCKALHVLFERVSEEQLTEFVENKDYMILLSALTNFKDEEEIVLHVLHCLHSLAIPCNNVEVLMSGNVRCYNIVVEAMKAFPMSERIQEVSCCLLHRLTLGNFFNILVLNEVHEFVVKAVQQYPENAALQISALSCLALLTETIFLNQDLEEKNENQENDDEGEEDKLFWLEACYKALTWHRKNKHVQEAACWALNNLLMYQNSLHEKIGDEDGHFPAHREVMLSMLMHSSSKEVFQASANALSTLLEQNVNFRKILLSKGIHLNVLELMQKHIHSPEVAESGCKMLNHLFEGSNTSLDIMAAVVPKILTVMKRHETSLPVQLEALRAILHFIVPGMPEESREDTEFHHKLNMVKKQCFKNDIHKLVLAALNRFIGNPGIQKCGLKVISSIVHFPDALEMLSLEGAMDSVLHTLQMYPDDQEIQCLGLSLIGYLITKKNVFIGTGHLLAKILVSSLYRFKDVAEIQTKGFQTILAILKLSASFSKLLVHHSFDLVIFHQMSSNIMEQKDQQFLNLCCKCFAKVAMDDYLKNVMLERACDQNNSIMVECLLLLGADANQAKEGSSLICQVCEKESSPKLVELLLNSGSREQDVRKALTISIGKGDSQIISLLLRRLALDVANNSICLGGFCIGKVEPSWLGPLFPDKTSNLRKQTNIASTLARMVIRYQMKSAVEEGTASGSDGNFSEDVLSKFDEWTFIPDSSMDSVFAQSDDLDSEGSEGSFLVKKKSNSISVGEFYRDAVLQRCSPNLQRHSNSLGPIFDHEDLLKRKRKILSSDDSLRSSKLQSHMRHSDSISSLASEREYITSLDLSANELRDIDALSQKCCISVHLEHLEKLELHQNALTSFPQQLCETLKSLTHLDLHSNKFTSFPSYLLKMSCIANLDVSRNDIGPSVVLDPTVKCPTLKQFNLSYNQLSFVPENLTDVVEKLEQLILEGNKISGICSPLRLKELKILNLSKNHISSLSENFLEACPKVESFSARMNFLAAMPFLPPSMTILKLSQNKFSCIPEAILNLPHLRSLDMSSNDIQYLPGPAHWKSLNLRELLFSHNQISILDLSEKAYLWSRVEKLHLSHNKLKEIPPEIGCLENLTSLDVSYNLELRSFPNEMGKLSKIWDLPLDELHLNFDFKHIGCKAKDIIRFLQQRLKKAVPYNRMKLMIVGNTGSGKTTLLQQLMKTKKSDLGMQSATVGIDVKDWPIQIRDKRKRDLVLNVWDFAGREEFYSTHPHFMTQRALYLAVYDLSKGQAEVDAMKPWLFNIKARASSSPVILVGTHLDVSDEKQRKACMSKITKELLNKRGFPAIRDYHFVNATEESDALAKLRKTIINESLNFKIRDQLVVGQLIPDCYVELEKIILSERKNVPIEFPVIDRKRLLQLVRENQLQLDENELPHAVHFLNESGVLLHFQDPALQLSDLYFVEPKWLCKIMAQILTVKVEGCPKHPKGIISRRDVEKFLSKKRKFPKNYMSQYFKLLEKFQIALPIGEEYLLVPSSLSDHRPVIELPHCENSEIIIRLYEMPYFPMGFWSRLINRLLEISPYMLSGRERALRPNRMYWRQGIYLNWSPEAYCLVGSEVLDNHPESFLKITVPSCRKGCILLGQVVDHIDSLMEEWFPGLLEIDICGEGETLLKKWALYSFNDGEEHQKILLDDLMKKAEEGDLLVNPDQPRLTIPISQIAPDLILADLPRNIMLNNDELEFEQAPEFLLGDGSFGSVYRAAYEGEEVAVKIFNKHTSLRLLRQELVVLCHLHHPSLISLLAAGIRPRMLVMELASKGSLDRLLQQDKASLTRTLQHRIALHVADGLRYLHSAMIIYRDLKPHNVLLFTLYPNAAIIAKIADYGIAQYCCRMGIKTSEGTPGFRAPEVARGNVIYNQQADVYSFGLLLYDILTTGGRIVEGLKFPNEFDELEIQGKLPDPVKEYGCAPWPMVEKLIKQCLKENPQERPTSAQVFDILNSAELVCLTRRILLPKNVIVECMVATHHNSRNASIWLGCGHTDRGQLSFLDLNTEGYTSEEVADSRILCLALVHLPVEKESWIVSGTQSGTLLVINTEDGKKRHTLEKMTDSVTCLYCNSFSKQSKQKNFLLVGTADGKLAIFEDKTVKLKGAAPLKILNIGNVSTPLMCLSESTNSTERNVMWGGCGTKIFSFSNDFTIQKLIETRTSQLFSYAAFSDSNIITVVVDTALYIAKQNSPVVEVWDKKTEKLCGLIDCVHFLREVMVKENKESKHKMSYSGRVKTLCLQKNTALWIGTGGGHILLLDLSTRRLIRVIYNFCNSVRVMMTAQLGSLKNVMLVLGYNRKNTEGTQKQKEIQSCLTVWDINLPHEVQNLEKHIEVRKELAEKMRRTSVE

[5] = biological target: Leucine-rich repeat serine/threonine-protein kinase 2 (Homo sapiens) (UniProt Q5S007); conditions: at 1 µM
[6] = system: Leucine-rich repeat serine/threonine-protein kinase 2 (Homo sapiens), Q5S007 [G2019S]; conditions: at 0.1 µM
Chain of Leucine-rich repeat serine/threonine-protein kinase 2 (Homo sapiens), Q5S007 [G2019S] (Q5S007 whole entry G2019S): as the sequence (Q5S007 whole entry) above, with G2019S counted along it

[7] = system: Leucine-rich repeat serine/threonine-protein kinase 2 (Homo sapiens), Q5S007 [G2019S]; conditions: at 1 µM

Chain of RAF proto-oncogene serine/threonine-protein kinase (Homo sapiens) (P04049 whole entry): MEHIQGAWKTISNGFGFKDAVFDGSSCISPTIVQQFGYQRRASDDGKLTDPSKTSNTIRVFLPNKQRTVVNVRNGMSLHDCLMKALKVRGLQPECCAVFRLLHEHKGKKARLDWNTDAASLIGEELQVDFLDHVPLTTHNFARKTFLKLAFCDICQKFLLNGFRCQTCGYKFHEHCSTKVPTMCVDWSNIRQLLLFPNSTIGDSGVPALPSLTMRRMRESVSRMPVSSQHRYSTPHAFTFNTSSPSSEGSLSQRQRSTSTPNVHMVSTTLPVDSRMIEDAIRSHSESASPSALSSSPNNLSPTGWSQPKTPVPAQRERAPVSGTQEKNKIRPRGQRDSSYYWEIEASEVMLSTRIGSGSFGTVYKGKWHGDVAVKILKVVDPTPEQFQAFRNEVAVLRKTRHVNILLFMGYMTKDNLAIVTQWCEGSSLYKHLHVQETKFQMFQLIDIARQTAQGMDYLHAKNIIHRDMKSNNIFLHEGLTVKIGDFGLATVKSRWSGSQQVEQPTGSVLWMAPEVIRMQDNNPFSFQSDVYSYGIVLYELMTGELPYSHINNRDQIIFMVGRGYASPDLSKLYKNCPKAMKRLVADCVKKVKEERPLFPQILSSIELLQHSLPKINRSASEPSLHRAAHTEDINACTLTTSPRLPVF

SMILES	inhibition [1] [%]	inhibition [2] [%]	inhibition [3] [%]	inhibition [4] [%]	inhibition [5] [%]	inhibition [6] [%]	inhibition [7] [%]
CS(=O)(=O)CCN(CC#N)Cc1ccc(-c2ccc3ncnc(Nc4ccc(OCc5cccc(F)c5)c(Cl)c4)c3c2)o1	-3.46	0.21	0.75	-6.54	-8.08	-3.2	-2.31
COc1ccc(-c2coc3ncnc(N)c23)cc1	4.1	0.41	1.48	3.62	6.4	4.35	7.19
CS(=O)(=O)CCNCc1nc(-c2ccc3ncnc(Nc4ccc(F)c(Cl)c4)c3c2)cs1	-0.82	0.41	1.35	2.13	5.82	1.31	2.37
COc1cccc(-n2ncc3c(N/N=C/c4cccc(F)c4)ncnc32)c1	-6.84	3.28	1.56	-3.46	-0.49	0.79	2.23
NS(=O)(=O)c1ccc(N/N=C2\C(=O)Nc3ccc(C(=O)NCCc4c[nH]cn4)cc32)cc1	–	-1.81	2.08	10.3	16.9	15.3	50
CS(=O)(=O)CCNCc1ccc(-c2ccc3ncnc(Nc4ccc(OCc5cccc(F)c5)c(C(F)(F)F)c4)c3c2)o1	12.1	4.38	1.89	0.82	1.68	3.39	2.93
COc1cc2ncn(-c3cc(OCc4ccccc4C(F)(F)F)c(C(N)=O)s3)c2cc1OC	-0.64	1.2	1.85	1.63	16.1	5.35	40.1
c1cnn2ncc(-c3ccnc(Nc4ccc5c(c4)OCCO5)n3)c2c1	–	-2.01	7.85	12.2	19.8	16.6	61.4
Cc1ccc(C(=O)NC2CCCCC2)cc1-c1ccc(C(=O)NCC2CC2)cc1	0.13	-1.27	1.67	6.21	6.84	3.47	3.31
COc1ccc(COc2ccc(Cc3cnc(N)nc3N)cc2OC)cc1	–	1.04	0.89	4.88	5.38	3.29	5.32
Cc1cccc(-c2n[nH]cc2-c2ccc3ncccc3n2)n1	–	1.85	0.21	1.67	10.1	2.43	10.6
Nc1nc(-c2ccccn2)c(-c2ccc3ncccc3n2)s1	2.42	-3.29	1.27	2.15	4.38	1.86	5.88
O=C(Nc1n[nH]c2nc(-c3ccco3)c(Br)cc12)C1CC1	2.37	5.57	1.08	2.41	2.93	2.74	6.98
Cc1nn(C)c2cc(N(C)c3ccnc(Nc4cccc(S(N)(=O)=O)c4)n3)ccc12	3.83	2.51	6.18	1.65	7	4.07	12.3
O=C1NC(=O)C(c2ccccc2Cl)=C1Nc1cccc(O)c1	-0.43	-2	1.87	4.27	13.2	3.28	14.6
CCn1c(-c2nonc2N)nc2cnc(Oc3cccc(NC(=O)c4ccc(OCCN5CCOCC5)cc4)c3)cc21	6.03	3.17	1.66	0.83	9.41	4.44	29.3
CNC(=O)c1cncc(/C=C/c2c(Cl)cccc2Cl)c1	0.92	1.25	2.37	0.98	7.19	5.24	14.7

SMILES	inhibition [1] [%]	inhibition [2] [%]	inhibition [3] [%]	inhibition [4] [%]	inhibition [5] [%]	inhibition [6] [%]	inhibition [7] [%]
Cc1nnc(-c2ccc(C)c(-c3ccc(C(=O)Nc4cccc(C#N)c4)cc3)c2)o1	-9.42	4.13	0.84	0.06	0.83	2.49	7.62
COc1cc2ncn(-c3cc(O[C@H](C)c4ccccc4Cl)c(C(N)=O)s3)c2cc1OC	2.16	-1.67	3.82	5.85	21.6	12.1	51.9
Cc1cc(O)cc(C)c1/C=C/c1cncc(-c2nn[nH]n2)c1	60.8	1.46	2.18	1.54	10.4	6.18	35.4
O=C1NC(=O)C(c2ccc(Cl)cc2)=C1Nc1ccc(Cl)c(C(=O)O)c1	–	-1.49	-0.81	-0.67	0.65	1.27	3.84
CCc1cccc(NC(=O)Nc2ccc(Oc3ccc4nc(NC(=O)OC)[nH]c4c3)cc2)c1	4.58	0.53	1.04	9.23	8.78	5.51	8.2
Cn1cc(C=C2C(=O)Nc3cccnc32)c2ccccc21	–	6.41	5.04	8.55	20.8	15	55.4
CCCN1CCC(Oc2cc(Nc3nc(Nc4cccc(F)c4C(N)=O)c4cc[nH]c4n3)c(OC)cc2Cl)CC1	5.41	-2.83	2.25	11.5	19.6	12.8	55.9
CC1=C(C(=O)Nc2ccc3[nH]ncc3c2)C(c2ccc(F)cc2)NC(=O)N1 (stereo unspecified)	-2.67	2.07	0.77	2.24	5.08	3.81	14.8
COC(=O)Nc1nc2cc(Oc3ccc(NC(=O)Nc4cccc(C(=O)O)c4)cc3)ccc2[nH]1	0.7	1.45	0.26	-4.47	4.49	-2.68	3.07
CS(=O)(=O)CCNCc1ccc(-c2ccc3ncnc(Nc4ccc(OCc5ccccc5)c(Cl)c4)c3c2)o1	-1.69	0.4	0.86	2.66	7.97	4.51	7.5
COc1cc2ncn(-c3cc(OCc4ccccc4Cl)c(C(N)=O)s3)c2cc1OC	0.88	2.64	0.8	2.12	14.5	12	54.5
COC(=O)Nc1nc2cc(Oc3cccc(NC(=O)Nc4cc(C(F)(F)F)ccc4F)c3)ccc2[nH]1	–	3.51	-0.12	0.62	1.81	2.19	4.67
CN(C)c1cc2c(Nc3ccc4nc(Cc5ccccc5)[nH]c4c3)ncnc2cn1	-7.27	2.36	1.94	5.94	7.11	5.3	13.7
N#Cc1c(NC(=O)c2cccc3ccccc23)sc2c1CCCC2	3.48	2.64	1.05	1.35	2.73	1.99	3.65
COc1cc2ncn(-c3cc(O[C@@H](C)c4ccccc4Cl)c(C(N)=O)s3)c2cc1OC	4.09	1.23	2.08	10.9	50	24	64
Nc1nc(-c2ccc3c(c2)C(=Cc2cc(Br)c(O)c(Br)c2)C(=O)N3)cs1	26.7	3.08	-0.15	0.74	14.2	10.3	43.5
CC1=C(C(=O)Nc2ccc3[nH]ncc3c2)C(c2ccc(Cl)c(Cl)c2)CC(=O)N1 (stereo unspecified)	2.44	-3.53	0.93	2.44	4.77	0.95	8.99
